Test results from PubChem BioAssay (NCI).
Where “and” joins values, the source holds several entries; their conditions need not be identical. Equal entries are not always repeated. The panel holds about 83,000 compounds, 20% with a hit somewhere; the sample as a whole holds those more often.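 48-hour exposure, single concentration, 96-well plates; percent growth endpoint where 0 means no net growth. Active: below 10.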 Calls of active or inactive are those of the source.

test system: MDA-MB-468 breast; test: NCI-60 one-dose screen, 48 h (100 = growth as untreated, 0 = no growth, -100 = all killed); details: 10 µM unless noted
Description: Growth inhibition of the MDA-MB-468 human Breast tumor cell line is measured as a screen for anti-cancer activity. Cells are grown in 96 well plates and exposed to the test compound for 48 hours. Compounds are tested at a single concentration, which is 10^-5 M for most compounds. The reported endpoint is percent growth (GI% or GIPRCNT), where numbers from 0 - 100% represent growth inhibition, and numbers from -100% - 0 represent cell death. For example, a value of 40 represents 60% growth inhibition. A value of 0 means no net growth occurred over the course of the experiment. A value of -40 indicates 40% of cells at the beginning of the experiment died by the end of the experiment. A value of -100 means all cells are dead at the end of the experiment.
NCI-60 Human Tumor Cell Lines Screen was performed using the standard one-dose NCI protocol, which is described in more detail at https://dtp.cancer.gov/discovery_development/nci-60/default.htm.
Compounds with GIPRCNT values below 10 were considered active. Activity score was based on GIPRCNT using the following formula: […]
Score is 0 for GIPRCNT values of 100 or above, 50 for GIPRCNT values of 0, and 100 for GIPRCNT values of -100.

Compound | growth
CC1(C)N=C(N)N=C(N)N1c1ccc(CCC(=O)Nc2ccc(S(=O)(=O)F)cc2)c(Cl)c1 | 64.2% (inactive)
CC(=O)Nc1nc2c(s1)CC[C@@]1(C)C2=CC[C@H]2[C@@H]3CC[C@H](O)[C@@]3(C)CC[C@@H]21 | 58.2% (inactive)
COc1ccc(-n2c(C)nc3cc(OC)c(OC)cc3c2=O)cc1OC | 114% (inactive)
COc1ccccc1/C=C(/C)[N+](=O)[O-] | 14.4% (inactive) and 103% (inactive)
CC(=O)O[C@H](C[C@H](C(C)C)N(C)C(=O)[C@@H](NC(=O)[C@H]1CCCCN1C)C(C)C)c1nc(C(=O)N[C@@H](Cc2ccccc2)C[C@H](C)C(=O)O)c(C(C)C)s1 | 19.8% (inactive)
CCCCCSC1C2C(=O)C(Br)=CC13CCNc1c(O)c4c5c(c13)=[N+]2CCC=5C=N4 (stereo not given) | -30.5% (active)
CCCCCCCCCC(=O)N[C@@](C)(CC)C(=O)N1CCC[C@H]1C(=O)N[C@@H](CC(C)C)C(=O)N[C@@](C)(CC)C(=O)N[C@@H](CCC(N)=O)C(=O)N[C@H](CCC(N)=O)C(=O)NC(C)(C)C(=O)NC(C)(C)C(=O)N[C@@H](CCC(N)=O)C(=O)N[C@H](CC(C)C)C(=O)N[C@H](CO)CC(C)C | -94.7% (active) and -92.4% (active)
O=P(Oc1ccc(Cl)cc1)(N1CC1)N1CC1 | 54.1% (inactive)
CNC(=O)Oc1cccc(C(F)(F)F)c1 | 110% (inactive)
CCOP(=O)(OCC)C(NC(C)=O)C(=O)SCCN (stereo not given) | 124% (inactive)
CCC(CC)(c1ccccc1)C(OC(N)=O)c1ccccc1 (stereo not given) | 75.8% (inactive)
Oc1cccc2cccnc12 | 25% (inactive) and 96.3% (inactive) and 106% (inactive)
O=C(O)C1(Br)CC12c1ccccc1-c1ccccc12 (stereo not given) | 98.7% (inactive)
COc1ccc(N(CC(=O)NCCC[Te]c2ccccc2)C(=O)CNC(=O)OC(C)(C)C)cc1 | 92.6% (inactive)
CC(C)CCC[C@@H](C)[C@H]1CC[C@H]2[C@@H]3CC=C4C[C@@H](OC(=O)Cc5ccc(N(CCCl)CCCl)cc5)CC[C@]4(C)[C@H]3CC[C@]12C | 107% (inactive)
CC(=O)O[C@H](C[C@H](C(C)C)N(C)C(=O)[C@@H](NC(=O)[C@H]1CCCCN1C)C(C)(C)C)c1nc(C(=O)N[C@@H](Cc2ccccc2)C[C@H](C)C(=O)O)cs1 | 4.72% (active)
Cn1cccc1C1CC(=O)N(CCC[Se]C#N)C1=O (stereo not given) | 13.6% (inactive)
COP(=O)(CC(F)(F)C(F)(F)F)OC | -53.6% (active)
O=C(/C=C/c1ccccc1)c1nc2ccccc2n1Cc1ccc(F)cc1 | -90.3% (active)
CN1CCN(c2ccc([N+](=O)[O-])c3no[n+]([O-])c23)CC1 | -70.3% (active)

Compound | growth
COC(=O)[C@]12CCC(C)(C)C[C@H]1[C@H]1C(=O)C[C@@H]3[C@@]4(C)C[C@@]5(CC(C)(C)[C@@H]4CC[C@@]3(C)[C@]1(C)CC2)OO[C@@](C)(C(F)(F)F)O5 | 84.5% (inactive)
Nc1nc(N)c(-c2ccc(Cl)c(Cl)c2)c(/C=C/c2ccc(S(=O)(=O)F)cc2)n1 | 103% (inactive)
CN1CCN(C(=O)COc2ccc(/C=C3\CC4C5CC=C6CC(Cl)CCC6(C)C5CCC4(C)C3=O)cc2)CC1 (stereo not given) | 66.6% (inactive)
S=P(NC1CCCCC1)(N1CC1)N1CC1 | 103% (inactive)
ClCCN(CCCl)C(c1ccccc1)c1ccc(Cl)cc1 (stereo not given) | 35.1% (inactive)
Oc1c(Cl)cc(Cl)c2ccccc12.[Cu+2] | 101% (inactive)
C#C[C@]1(OC(=O)CCCCCC)CC[C@H]2[C@@H]3CCC4=CC(=O)CC[C@@H]4[C@H]3CC[C@@]21C | 39.6% (inactive)
O=C1C(=Cc2cn(Cc3ccccc3)c3ccccc23)C(=O)N(Cc2ccccc2)C(=O)N1Cc1ccccc1 | -71.8% (active)
Cc1ccc(C(=O)OC(C(=O)O)C(OC(=O)c2ccc(C)cc2)C(=O)O)cc1 (stereo not given) (tested in a mixture with another compound) | -12.2% (active)
O=C(CC1(O)C(=O)N(Cc2ccccc2)c2ccccc21)c1ccc(C(=O)NCC2CCC3(CC2)OOC2(CCCCC2)OO3)cc1 (stereo not given) | -56.6% (active)
Cc1ccc2oc(=O)c3c(c2c1)OC(N)=C(C#N)C3c1ccco1 (stereo not given) | 91.4% (inactive)
C1CCC([PH+](C2CCCCC2)C2CCCCC2[PH+](C2CCCCC2)C2CCCCC2)CC1.O=C(C1[CH-]CCCC1)C1CCCC[N-]1.[Au] (stereo not given) | -40.3% (active)
N#CC1(c2ccccc2)CCN(Cc2ccccc2)CC1 | 90.2% (inactive)
O=C1CNC(c2ccccc2)c2cc(Cl)ccc2N1 (stereo not given) | 104% (inactive)
O=S(=O)(F)c1cccc(Cl)c1C[P+](c1ccccc1)(c1ccccc1)c1ccccc1 | 46.9% (inactive)
CCN(CC)c1ccc2c(c1)OC(N)=C(C#N)C2c1cc(OC)c2c(c1)OCO2 (stereo not given) | -9.24% (active)
C[Se]/C=C1/C(=O)N(c2c(Cl)cccc2Cl)c2ccccc21 | -6.67% (active)
CCC1([N+](=O)[O-])COP(=O)(NCc2cccnc2)OC1 (stereo not given) | 104% (inactive)
CC(=O)O[C@H](C[C@H](C(C)C)N(C)C(=O)[C@@H](NC(=O)[C@H]1CCCCN1C)C(C)C)c1nc(C(=O)N[C@@H](Cc2ccccc2)C[C@H](C)C(=O)O)c(CCOCc2ccccc2)s1 | 1.12% (active)
CCOC(=O)c1cncn1C(C)c1ccccc1 (stereo not given) | 97.6% (inactive)
